Experimental data from publication PMC7862700, “An all-to-all approach to the identification of sequence-specific readers for epigenetic DNA modifications on cytosine”.

Assays:
Assay in all cases: DAPPL (digital affinity profiling via proximity ligation, sequencing); 10 mM Tris-HCl pH 7.5, 50 mM NaCl, 1 mM DTT, 4% glycerol, room temperature, 30 min; GST-TFs on glutathione beads, 16-mer random dsDNA library, 0.1% formaldehyde crosslink after washing; high values mean tight binding
Conditions in all cases: protein: recombinant; tags: N-terminal GST; dsDNA, one strand shown
[1] = target: T1, FLI1 (Homo sapiens, UniProt Q01543 1-452)
T1 sequence: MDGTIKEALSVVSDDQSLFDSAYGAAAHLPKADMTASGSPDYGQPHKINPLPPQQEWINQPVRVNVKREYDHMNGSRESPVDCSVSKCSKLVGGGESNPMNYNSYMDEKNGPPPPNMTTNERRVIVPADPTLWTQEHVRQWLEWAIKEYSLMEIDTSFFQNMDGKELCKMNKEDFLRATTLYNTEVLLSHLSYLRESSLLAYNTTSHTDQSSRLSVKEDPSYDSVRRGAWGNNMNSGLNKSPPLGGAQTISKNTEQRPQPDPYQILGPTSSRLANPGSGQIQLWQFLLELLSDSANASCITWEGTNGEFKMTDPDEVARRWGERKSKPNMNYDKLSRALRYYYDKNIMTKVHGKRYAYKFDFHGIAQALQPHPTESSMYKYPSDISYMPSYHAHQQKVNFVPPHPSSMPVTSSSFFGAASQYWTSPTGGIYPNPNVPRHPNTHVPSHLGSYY
Method in brief: (§1)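 Human transcription factors were made in yeast as GST fusions, captured on glutathione beads and barcoded with DNA. With a tag-only sample included, the pool was incubated with 200 nmole of a random double-stranded 16-mer DNA library in Tris/NaCl/DTT/glycerol buffer at room temperature for 30 min, then crosslinked with 0.1% formaldehyde after washing, ligated by proximity, amplified and sequenced. For binding signal, each hexamer's read frequency for a factor is divided by its frequency for the tag-only sample.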

[2] = target: T2, ELK1 (Homo sapiens, UniProt P19419 1-428)
T2 sequence: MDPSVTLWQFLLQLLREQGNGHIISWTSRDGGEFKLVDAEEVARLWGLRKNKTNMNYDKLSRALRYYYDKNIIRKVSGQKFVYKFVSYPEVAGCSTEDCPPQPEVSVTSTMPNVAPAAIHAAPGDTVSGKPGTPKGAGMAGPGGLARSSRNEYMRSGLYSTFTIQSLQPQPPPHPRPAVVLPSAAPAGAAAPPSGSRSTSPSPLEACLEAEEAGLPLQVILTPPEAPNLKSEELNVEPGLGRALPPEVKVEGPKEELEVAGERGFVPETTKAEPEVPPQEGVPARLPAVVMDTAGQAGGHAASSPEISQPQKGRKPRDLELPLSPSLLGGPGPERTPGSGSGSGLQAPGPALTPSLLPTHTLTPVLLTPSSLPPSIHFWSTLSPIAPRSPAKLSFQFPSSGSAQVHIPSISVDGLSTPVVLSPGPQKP
Method in brief: as §1

[3] = target: T3, GABPA (Homo sapiens, UniProt Q06546 1-454)
T3 sequence: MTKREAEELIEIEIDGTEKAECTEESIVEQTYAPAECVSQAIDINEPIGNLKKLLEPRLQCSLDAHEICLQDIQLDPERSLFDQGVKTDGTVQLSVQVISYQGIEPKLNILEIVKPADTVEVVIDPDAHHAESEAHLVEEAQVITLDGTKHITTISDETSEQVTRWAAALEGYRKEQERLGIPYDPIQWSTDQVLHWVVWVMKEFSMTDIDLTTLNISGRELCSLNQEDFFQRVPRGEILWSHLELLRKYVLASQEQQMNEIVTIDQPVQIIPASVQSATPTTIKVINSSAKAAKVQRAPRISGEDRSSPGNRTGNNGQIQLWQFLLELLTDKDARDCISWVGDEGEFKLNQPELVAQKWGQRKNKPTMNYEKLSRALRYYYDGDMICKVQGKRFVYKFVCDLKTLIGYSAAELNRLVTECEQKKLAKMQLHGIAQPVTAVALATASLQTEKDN
Method in brief: as §1

[4] = target: T4, ERG (Homo sapiens, UniProt P11308 1-479)
T4 sequence: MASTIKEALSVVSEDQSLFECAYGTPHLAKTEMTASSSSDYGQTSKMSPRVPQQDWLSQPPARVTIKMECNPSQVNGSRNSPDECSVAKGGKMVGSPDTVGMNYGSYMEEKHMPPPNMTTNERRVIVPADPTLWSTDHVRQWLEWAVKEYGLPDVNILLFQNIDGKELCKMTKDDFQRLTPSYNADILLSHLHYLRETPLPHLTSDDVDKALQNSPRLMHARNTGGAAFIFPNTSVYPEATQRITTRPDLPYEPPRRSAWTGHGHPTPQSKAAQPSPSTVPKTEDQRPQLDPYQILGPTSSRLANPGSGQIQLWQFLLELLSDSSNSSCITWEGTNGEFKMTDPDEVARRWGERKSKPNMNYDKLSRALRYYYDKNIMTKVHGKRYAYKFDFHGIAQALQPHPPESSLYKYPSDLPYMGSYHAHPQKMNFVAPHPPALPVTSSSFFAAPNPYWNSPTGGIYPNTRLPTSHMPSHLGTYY
Method in brief: as §1

[5] = target: ELF1 (Homo sapiens, UniProt P32519 1-619)
ELF1, sequence (P32519 whole entry): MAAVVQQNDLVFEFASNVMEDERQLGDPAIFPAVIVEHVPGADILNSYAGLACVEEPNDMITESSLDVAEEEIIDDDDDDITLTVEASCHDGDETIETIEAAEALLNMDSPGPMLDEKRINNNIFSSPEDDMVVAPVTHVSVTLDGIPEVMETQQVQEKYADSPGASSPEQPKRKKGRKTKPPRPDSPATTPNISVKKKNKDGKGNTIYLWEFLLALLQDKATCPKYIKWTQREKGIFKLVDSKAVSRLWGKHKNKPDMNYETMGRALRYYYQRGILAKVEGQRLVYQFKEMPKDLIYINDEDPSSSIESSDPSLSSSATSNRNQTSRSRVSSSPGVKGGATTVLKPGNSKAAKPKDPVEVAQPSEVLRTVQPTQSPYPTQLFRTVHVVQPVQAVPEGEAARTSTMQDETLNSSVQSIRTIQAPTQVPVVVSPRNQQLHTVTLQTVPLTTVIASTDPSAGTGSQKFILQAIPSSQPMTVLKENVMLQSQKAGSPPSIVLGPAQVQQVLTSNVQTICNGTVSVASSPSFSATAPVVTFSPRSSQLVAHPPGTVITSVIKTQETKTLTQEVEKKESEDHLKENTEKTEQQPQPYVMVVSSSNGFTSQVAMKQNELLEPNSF
Method in brief: as §1

[6] = target: SPI1 (Homo sapiens, UniProt P17947 1-270)
Method in brief: as §1

[7] = target: SPIB (Homo sapiens, UniProt Q01892 1-262)
SPIB, sequence (Q01892 whole entry): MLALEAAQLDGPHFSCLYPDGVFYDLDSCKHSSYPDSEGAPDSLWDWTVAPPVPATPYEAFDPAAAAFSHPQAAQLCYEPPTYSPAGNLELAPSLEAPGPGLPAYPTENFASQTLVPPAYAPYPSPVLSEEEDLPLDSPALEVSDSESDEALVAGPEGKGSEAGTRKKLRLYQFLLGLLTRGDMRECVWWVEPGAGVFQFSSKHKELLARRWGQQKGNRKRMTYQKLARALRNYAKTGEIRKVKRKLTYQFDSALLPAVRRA
Method in brief: as §1

[8] = target: T5, ELK3 (Homo sapiens, UniProt P41970 1-407)
T5 sequence: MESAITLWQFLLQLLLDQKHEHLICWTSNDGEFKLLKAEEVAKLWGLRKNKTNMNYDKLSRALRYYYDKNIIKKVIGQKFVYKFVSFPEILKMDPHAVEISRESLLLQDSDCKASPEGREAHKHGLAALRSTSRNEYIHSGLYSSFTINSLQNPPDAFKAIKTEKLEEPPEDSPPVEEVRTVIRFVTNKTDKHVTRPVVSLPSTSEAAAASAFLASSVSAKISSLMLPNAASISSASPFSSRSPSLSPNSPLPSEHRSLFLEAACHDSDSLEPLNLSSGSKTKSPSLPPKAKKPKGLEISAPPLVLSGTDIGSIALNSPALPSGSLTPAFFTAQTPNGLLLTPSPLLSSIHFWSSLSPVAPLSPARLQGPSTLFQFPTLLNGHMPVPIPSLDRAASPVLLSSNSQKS
Method in brief: as §1

[9] = target: T6, FEV (Homo sapiens, UniProt Q99581 1-238)
T6 sequence: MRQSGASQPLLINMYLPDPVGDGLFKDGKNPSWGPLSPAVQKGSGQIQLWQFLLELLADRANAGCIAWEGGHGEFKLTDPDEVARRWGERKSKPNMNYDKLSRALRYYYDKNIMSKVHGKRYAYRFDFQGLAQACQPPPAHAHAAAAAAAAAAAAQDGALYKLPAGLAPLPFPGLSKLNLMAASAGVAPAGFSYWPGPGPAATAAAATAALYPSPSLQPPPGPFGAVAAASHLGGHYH
Method in brief: as §1

[10] = target: ETV5 (Homo sapiens, UniProt P41161 1-510)
ETV5, sequence (P41161 whole entry): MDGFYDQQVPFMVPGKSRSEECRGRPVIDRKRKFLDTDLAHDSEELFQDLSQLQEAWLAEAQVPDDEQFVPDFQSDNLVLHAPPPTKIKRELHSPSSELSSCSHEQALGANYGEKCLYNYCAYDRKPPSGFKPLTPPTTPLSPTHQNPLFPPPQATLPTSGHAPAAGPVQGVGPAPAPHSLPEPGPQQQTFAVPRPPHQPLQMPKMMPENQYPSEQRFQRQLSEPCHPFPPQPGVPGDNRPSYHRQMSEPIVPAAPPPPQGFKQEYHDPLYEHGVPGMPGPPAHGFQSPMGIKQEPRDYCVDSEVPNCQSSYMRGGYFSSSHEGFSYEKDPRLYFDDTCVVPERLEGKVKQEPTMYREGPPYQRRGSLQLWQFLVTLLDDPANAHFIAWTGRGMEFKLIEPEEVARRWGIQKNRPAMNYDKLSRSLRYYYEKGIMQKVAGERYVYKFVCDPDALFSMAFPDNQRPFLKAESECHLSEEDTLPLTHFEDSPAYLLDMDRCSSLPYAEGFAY
Method in brief: as §1

[11] = target: T7, SPIC (Homo sapiens, UniProt Q8N5J4 1-248)
T7 sequence: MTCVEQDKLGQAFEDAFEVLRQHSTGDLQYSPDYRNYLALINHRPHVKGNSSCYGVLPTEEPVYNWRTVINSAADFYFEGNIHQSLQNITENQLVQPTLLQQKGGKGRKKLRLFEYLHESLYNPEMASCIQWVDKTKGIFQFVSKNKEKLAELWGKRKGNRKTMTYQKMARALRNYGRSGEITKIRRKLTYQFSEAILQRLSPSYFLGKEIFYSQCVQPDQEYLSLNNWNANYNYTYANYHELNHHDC
Method in brief: as §1

[12] = target: ELF4 (Homo sapiens, UniProt Q99607 1-663)
ELF4, sequence (Q99607 whole entry): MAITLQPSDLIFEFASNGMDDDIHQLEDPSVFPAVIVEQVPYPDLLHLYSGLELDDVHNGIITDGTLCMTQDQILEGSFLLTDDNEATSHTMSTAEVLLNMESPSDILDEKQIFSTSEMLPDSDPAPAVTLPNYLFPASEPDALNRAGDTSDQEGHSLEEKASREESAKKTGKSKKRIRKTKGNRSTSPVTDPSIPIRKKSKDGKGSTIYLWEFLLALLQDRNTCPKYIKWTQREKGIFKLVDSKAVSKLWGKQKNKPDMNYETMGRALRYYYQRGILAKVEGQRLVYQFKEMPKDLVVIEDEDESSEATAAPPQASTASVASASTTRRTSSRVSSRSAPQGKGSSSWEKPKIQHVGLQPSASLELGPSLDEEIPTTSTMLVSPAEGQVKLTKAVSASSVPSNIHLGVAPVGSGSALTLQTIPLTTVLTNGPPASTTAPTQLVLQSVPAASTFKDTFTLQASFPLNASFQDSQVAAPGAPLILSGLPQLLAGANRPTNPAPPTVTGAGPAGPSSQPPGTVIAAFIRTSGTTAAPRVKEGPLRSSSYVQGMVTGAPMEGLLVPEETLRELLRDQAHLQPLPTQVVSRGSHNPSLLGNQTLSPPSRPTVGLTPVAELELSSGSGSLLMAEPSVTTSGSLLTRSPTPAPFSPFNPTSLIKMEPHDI
Method in brief: as §1

[13] = target: T8, ELK4 (Homo sapiens, UniProt P28324-2 1-405)
T8 sequence: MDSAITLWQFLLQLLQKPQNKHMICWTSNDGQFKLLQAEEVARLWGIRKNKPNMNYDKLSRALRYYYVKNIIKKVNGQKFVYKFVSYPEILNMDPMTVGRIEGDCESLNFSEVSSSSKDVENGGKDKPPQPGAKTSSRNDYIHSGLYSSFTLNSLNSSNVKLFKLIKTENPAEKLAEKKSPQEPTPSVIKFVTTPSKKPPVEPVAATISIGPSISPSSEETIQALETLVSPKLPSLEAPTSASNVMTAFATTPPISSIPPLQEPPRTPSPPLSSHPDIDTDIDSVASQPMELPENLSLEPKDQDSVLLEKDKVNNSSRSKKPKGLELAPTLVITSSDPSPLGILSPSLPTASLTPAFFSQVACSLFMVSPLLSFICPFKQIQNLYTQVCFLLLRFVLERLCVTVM
Method in brief: as §1

[14] = target: T9, ETV2 (Homo sapiens, UniProt O00321 1-342)
T9 sequence: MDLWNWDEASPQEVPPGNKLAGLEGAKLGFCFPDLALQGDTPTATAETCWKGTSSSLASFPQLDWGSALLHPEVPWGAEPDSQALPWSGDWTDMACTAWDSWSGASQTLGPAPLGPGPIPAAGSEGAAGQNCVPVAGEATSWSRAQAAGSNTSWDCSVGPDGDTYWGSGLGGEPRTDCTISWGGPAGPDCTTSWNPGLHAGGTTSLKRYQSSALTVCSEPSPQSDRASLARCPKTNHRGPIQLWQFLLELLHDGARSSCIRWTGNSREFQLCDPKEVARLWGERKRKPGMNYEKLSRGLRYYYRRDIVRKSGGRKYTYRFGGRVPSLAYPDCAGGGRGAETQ
Method in brief: as §1

[15] = target: T10, ELF3 (Homo sapiens, UniProt P78545 1-371)
T10 sequence: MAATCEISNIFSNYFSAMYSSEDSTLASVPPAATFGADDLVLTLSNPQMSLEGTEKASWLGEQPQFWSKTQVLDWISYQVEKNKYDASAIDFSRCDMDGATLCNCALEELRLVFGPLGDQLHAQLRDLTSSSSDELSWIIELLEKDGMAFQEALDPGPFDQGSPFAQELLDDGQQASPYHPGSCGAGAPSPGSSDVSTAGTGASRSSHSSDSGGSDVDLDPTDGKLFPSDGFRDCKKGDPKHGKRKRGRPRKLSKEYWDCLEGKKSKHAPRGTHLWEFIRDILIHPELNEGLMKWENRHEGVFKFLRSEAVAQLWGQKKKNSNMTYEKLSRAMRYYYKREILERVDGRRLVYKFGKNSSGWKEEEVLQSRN
Method in brief: as §1

[16] = target: ETV1 (Homo sapiens, UniProt P50549 1-477)
ETV1, sequence (P50549 whole entry): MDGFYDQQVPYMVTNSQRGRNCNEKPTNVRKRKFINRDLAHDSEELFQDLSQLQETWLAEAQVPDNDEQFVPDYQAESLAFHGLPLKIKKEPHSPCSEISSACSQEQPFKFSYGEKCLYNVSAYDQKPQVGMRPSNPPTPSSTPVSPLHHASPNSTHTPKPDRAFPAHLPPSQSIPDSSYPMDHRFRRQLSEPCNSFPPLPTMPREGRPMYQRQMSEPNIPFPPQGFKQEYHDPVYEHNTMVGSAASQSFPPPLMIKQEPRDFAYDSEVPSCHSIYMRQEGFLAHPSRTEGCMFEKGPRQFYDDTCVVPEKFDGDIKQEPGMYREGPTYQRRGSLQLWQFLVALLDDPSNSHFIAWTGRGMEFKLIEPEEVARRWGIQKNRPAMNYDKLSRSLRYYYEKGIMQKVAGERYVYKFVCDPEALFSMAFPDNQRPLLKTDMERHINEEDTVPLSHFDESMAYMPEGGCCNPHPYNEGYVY
Method in brief: as §1

[17] = target: T11, EHF (Homo sapiens, UniProt Q9NZC4 1-300)
T11 sequence: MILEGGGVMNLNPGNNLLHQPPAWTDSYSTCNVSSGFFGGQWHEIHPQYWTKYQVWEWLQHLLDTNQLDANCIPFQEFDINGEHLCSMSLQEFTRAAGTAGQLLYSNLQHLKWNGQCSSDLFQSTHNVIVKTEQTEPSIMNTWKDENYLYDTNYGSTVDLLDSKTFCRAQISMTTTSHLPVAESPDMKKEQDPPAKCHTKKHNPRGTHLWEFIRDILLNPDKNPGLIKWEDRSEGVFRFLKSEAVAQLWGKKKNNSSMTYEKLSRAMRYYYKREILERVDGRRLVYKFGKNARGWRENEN
Method in brief: as §1

Row | Sequence | binding signal [1] | binding signal [2] | binding signal [3] | binding signal [4] | binding signal [5] | binding signal [6] | binding signal [7] | binding signal [8] | binding signal [9] | binding signal [10] | binding signal [11] | binding signal [12] | binding signal [13] | binding signal [14] | binding signal [15] | binding signal [16] | binding signal [17]
1 | CCTGTG | 1.06 fold enrichment (6-mer frequency, TF over GST control) | 1.24 fold enrichment (6-mer frequency, TF over GST control) | 1.08 fold enrichment (6-mer frequency, TF over GST control) | 1.21 fold enrichment (6-mer frequency, TF over GST control) | 1.11 fold enrichment (6-mer frequency, TF over GST control) | 1.04 fold enrichment (6-mer frequency, TF over GST control) | 1.18 fold enrichment (6-mer frequency, TF over GST control) | 1.01 fold enrichment (6-mer frequency, TF over GST control) | 1.11 fold enrichment (6-mer frequency, TF over GST control) | 1.07 fold enrichment (6-mer frequency, TF over GST control) | 1.32 fold enrichment (6-mer frequency, TF over GST control) | 1.11 fold enrichment (6-mer frequency, TF over GST control) | 1.22 fold enrichment (6-mer frequency, TF over GST control) | 1.11 fold enrichment (6-mer frequency, TF over GST control) | 1 fold enrichment (6-mer frequency, TF over GST control) | 1.12 fold enrichment (6-mer frequency, TF over GST control) | 
2 | GCTGAC | 1.17 fold enrichment (6-mer frequency, TF over GST control) | 1.1 fold enrichment (6-mer frequency, TF over GST control) | 1.04 fold enrichment (6-mer frequency, TF over GST control) |  | 1.16 fold enrichment (6-mer frequency, TF over GST control) | 1.04 fold enrichment (6-mer frequency, TF over GST control) | 1.12 fold enrichment (6-mer frequency, TF over GST control) | 1.13 fold enrichment (6-mer frequency, TF over GST control) | 1.12 fold enrichment (6-mer frequency, TF over GST control) | 1.03 fold enrichment (6-mer frequency, TF over GST control) | 1.1 fold enrichment (6-mer frequency, TF over GST control) | 1.1 fold enrichment (6-mer frequency, TF over GST control) | 1.05 fold enrichment (6-mer frequency, TF over GST control) | 1.38 fold enrichment (6-mer frequency, TF over GST control) | 1.27 fold enrichment (6-mer frequency, TF over GST control) | 1.03 fold enrichment (6-mer frequency, TF over GST control) | 1.21 fold enrichment (6-mer frequency, TF over GST control)
